The list is not random: actives were taken first. Their share in the collection is about 4.7%.
TGFb SMAD3 inh – blocks TGF-b signaling. HepG2 CAGA-GFP TGF-b/SMAD3 reporter, GFP fluorescence, 18 h; TGF-beta stimulated, 500 pg/mL final. Potency, µM (doses to about 46.1 µM), without a hit: at the top dose activity, negative = inhibition, hits mostly inhibitors. actives 1.2% (n = 410,000). AID 588855; also: potency is read from the fitted curve at half-maximal effect; % is scaled to controls: 0 for no effect and ±100 for the full control effect; nearly all actives have a fitted effect of over 65% in size
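Smad-responsive CAGA-GFP expression was quantified in HEPG2 cells exposed to compounds and 500 pg/mL final TGF-beta for 18 h at 37 degrees C; unstimulated wells defined full inhibition.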
HepG2 tox – counter-screen for TGF-b inhibitors: cytotoxicity in HepG2 cells; actives 0.76% (n = 410,000); HepG2 CAGA-GFP viability, ATP luminescence, 18 h; Potency, µM (series often up to 46.1 µM), for the others: at the highest dose activity change, negative = cytotoxicity, usual class: cytotoxic; also: potency is read from the fitted curve at half-maximal effect
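HepG2 CAGA-GFP cells (1000/well, DMEM with 1% FBS) received compound, then TGF-beta at 500 pg/mL final, and were incubated 18 hours at 37 degrees C. Viability was read by CellTiter-Glo luminescence. Media-only wells were set as complete cell-killing and DMSO as no toxicity.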
D3 ag – D3 dopamine receptor (human) agonism; AID 652048; actives 0.58% (n = 410,000); max activation, %; P35462; D3R DiscoveRx beta-arrestin cells, luminescence, 90 min; in the data active = max activation above about 30%; also: 0% is about no effect
Target sequence (P35462 whole entry, looked up): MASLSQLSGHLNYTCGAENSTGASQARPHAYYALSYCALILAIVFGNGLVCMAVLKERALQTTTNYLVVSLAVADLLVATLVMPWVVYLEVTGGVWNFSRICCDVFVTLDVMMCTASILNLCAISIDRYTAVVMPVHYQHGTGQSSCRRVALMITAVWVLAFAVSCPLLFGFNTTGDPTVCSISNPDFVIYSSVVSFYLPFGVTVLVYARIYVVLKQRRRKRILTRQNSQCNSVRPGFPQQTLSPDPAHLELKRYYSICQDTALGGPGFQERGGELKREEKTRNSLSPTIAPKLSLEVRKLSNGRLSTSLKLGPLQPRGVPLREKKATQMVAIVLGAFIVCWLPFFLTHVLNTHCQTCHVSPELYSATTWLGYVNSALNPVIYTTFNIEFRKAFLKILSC
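Agonist-mode cell screen: cells plated at 1500/well and incubated overnight at 37 °C, then exposed to library compounds for 90 min at 37 °C. Detection reagent was added for 30–60 min at room temperature, and luminescence was read.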
S2 tox – reduces viability in counter-screen for ATXN expression inhibitors | actives 0.49% (n = 400,000) | AID 651635 | S2 cells (HEK-293 line with an ATXN2-luciferase reporter) viability, CellTiter-Fluor protease fluorescence, 24 h | Potency, µM (top dose mostly 56.7 µM), actives largely listed as cytotoxic; also: potency is read from the fitted curve at half-maximal effect; nearly all actives have a fitted effect of over 40% in size
DRD3 antagonist – D3 dopamine receptor (human) antagonism; max response, negative = inhibition, %; P35462; D3R cells, DiscoveRx beta-arrestin luminescence, antagonist mode; active compounds read low; AID 652054; actives 2.5% (n = 360,000); in the data active = max response below about -50%; inconclusive = no clear call, values can overlap the other calls; also: % is scaled to controls: 0 for no effect and ±100 for the full control effect
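Cells plated overnight at 1500 cells/well, then exposed to library compounds with dopamine controls for 90 minutes at 37 degrees C. DiscoveRx reagent added for 30–60 minutes at room temperature; luminescence read, quantitative HTS format.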
ATXN2 expr inh – reduces ATXN2 reporter expression in HEK-293 cells; Potency, µM (series often up to 57 µM), for inactives: at the top dose activity change, negative = inhibition, actives largely listed as inhibitors; actives 0.72% (n = 360,000); AID 1745845; HEK-293 ATXN2-luciferase reporter, luminescence, 24 h; also: potency is read from the fitted curve at half-maximal effect; % is scaled to controls: 0 for no effect and ±100 for the full control effect; nearly all actives have a fitted effect of over 55% in size
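ATXN2-luciferase reporter cells (luciferase flanked by upstream and downstream ATXN2 gene portions) were treated 24 h at 37 °C with compounds at up to 57 uM. SteadyGlo luminescence gave expression; GF-AFC fluorescence gave viability.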
* hit, by the source's call; ! = not active in a repeat. Unless noted, calls follow the shape of the dose curve; as a rule, active = well fitted curve in the direction sought with a large enough effect; inconclusive = small, poorly fitted or top-dose-only effect, or another doubt; inactive = no such curve, though single readings can be large; an effect the other way counts as inactive or inconclusive.

`NC(=S)N/N=C/c1ccccc1` gave TGFb SMAD3 inh inconclusive, HepG2 tox -17%, D3 ag 4, S2 tox inactive, DRD3 antagonist -9 and ATXN2 expr inh -4%.
`COc1ccc2[nH]c3c(c2c1)CCN1C(=O)C(CC(=O)NCCC2=CCCCC2)C[C@H](C(=O)N2CCOCC2)[C@@]31CCC1CCCC1` (stereo partly specified) gave TGFb SMAD3 inh 2%, HepG2 tox 13%, D3 ag 30, S2 tox inactive, DRD3 antagonist -52* and ATXN2 expr inh 0%.
Brc1ccc(OCCCCN2CCCCC2)cc1 was read as TGFb SMAD3 inh 16%, HepG2 tox 0%, D3 ag -7, S2 tox inactive and DRD3 antagonist -55*.
Screening Cc1ccc(NC(=O)Cn2cc3c(n2)CCC(C)C3)cc1C (stereo unspecified) returned TGFb SMAD3 inh -2%, HepG2 tox -11%, D3 ag -12, S2 tox inactive and ATXN2 expr inh -13%.
CN(C1=C(NC(=O)c2ccc(Cl)cc2)C(=O)c2ccccc2C1=O)c1ccccc1 was read as TGFb SMAD3 inh 13µM*, HepG2 tox -53%, D3 ag -21, S2 tox inconclusive, DRD3 antagonist -52* and ATXN2 expr inh inconclusive.
OCCNCc1cc(Br)ccc1OCc1ccc(Cl)cc1Cl was read as TGFb SMAD3 inh inconclusive, HepG2 tox 16µM*, D3 ag -20, S2 tox inconclusive, DRD3 antagonist 23 and ATXN2 expr inh inconclusive.
`Nn1cnc2c(c1=O)C1(CCCCC1)Cc1ccccc1-2` gave TGFb SMAD3 inh 8.9µM*, HepG2 tox 11µM*, D3 ag -4, S2 tox inactive, DRD3 antagonist -11 and ATXN2 expr inh -13%.
For CC1=C(C(=O)OC2CCCCCCC2)C(c2cc3c(cc2Br)OCO3)CC(=O)N1 (stereo unspecified) the results were TGFb SMAD3 inh inconclusive, HepG2 tox 16µM*, D3 ag 0, S2 tox inactive, DRD3 antagonist 13 and ATXN2 expr inh inconclusive.
Screening Clc1cccc(CN2CCC(Cc3ccccc3)CC2)c1 returned TGFb SMAD3 inh 0%, HepG2 tox -18%, D3 ag -62, S2 tox inconclusive, DRD3 antagonist -78* and ATXN2 expr inh -36%.
`Cc1occc1C(=O)N/N=C/c1ccc2c(c1)OCO2` gave TGFb SMAD3 inh 0%, HepG2 tox 11µM*, D3 ag 2, S2 tox inactive, DRD3 antagonist 0 and ATXN2 expr inh inconclusive.
O=C(c1ccc(Br)cc1)N1CCN(CCc2ccncc2)CC1 was read as TGFb SMAD3 inh 2%, HepG2 tox -27% and D3 ag -38.
CCOC(=O)C1=C(C)NC(C)=C(C(=O)OCC)C1/C=C/c1ccccc1 was read as TGFb SMAD3 inh -12%, HepG2 tox -69%, D3 ag -14, S2 tox inactive, DRD3 antagonist 8 and ATXN2 expr inh -9%.
COc1ccc(-c2nc(CCl)cs2)cc1OC was read as TGFb SMAD3 inh -1%, HepG2 tox -5%, D3 ag -2, DRD3 antagonist 0 and ATXN2 expr inh -16%.
For COc1ccc(OC)c(-c2cc(C(=O)Nc3cc(C)on3)no2)c1 the results were TGFb SMAD3 inh -7%, HepG2 tox 0%, D3 ag -24, S2 tox inactive, DRD3 antagonist inconclusive and ATXN2 expr inh -20%.
Screening O=[N+]([O-])c1ccccc1OCCNCc1ccccc1 returned TGFb SMAD3 inh 0%, HepG2 tox -15%, D3 ag 25, S2 tox inconclusive and DRD3 antagonist -86*.
`CCc1ccc(Nc2nnc(SCC(=O)Nc3sccc3C(N)=O)s2)cc1` gave TGFb SMAD3 inh 10µM*, HepG2 tox -2%, D3 ag -1, S2 tox inconclusive, DRD3 antagonist 25 and ATXN2 expr inh 1%.
Cc1cc(C(=O)COC(=O)c2ccccc2O)c(C)n1Cc1cccs1 was read as TGFb SMAD3 inh -37%, HepG2 tox -3%, D3 ag 17, S2 tox inactive, DRD3 antagonist 29 and ATXN2 expr inh 0.71µM*.
Screening O=c1cc(-c2ccccc2)n(S(=O)(=O)c2ccccc2)o1 returned TGFb SMAD3 inh -2%, HepG2 tox 3%, D3 ag -3, S2 tox inactive, DRD3 antagonist inconclusive and ATXN2 expr inh 0%.
Screening COC(=O)c1ccc(CN2CCCC(C(=O)c3cc(F)ccc3OC)C2)cc1 (stereo unspecified) returned TGFb SMAD3 inh -27%, HepG2 tox -33%, D3 ag -17, S2 tox inactive, DRD3 antagonist -95* and ATXN2 expr inh -23%.
`CC(C)(C)N(Cc1cc2ccccc2[nH]c1=O)C(=O)c1cccc([N+](=O)[O-])c1` gave TGFb SMAD3 inh 2%, HepG2 tox 2%, D3 ag 47*, S2 tox inactive, DRD3 antagonist -17 and ATXN2 expr inh -8%.
Cc1ccccc1C(=O)Nc1sc2c(c1C(=O)N1CCC(C)CC1)CCC(C)C2 (stereo unspecified) was read as TGFb SMAD3 inh 4%, HepG2 tox -2%, D3 ag -1, S2 tox inactive and ATXN2 expr inh 10%.
CCCN(CC1CC1)c1cc2c(c3c1ccn3C)C1CCC2C1 (stereo unspecified) was read as TGFb SMAD3 inh inconclusive, HepG2 tox -42%, D3 ag -14, S2 tox inconclusive, DRD3 antagonist inconclusive and ATXN2 expr inh inconclusive.
Screening CC(C)[C@@H]1CC[C@@H](C)C[C@H]1OC(=O)C[n+]1cc(-c2ccc(Cl)cc2)n2c1CCCCC2 returned TGFb SMAD3 inh inconclusive, HepG2 tox -187%, D3 ag -15, S2 tox inconclusive, DRD3 antagonist 2 and ATXN2 expr inh inconclusive.
`COc1ccccc1N1CCN(Cc2ccc(OC)c(OC)c2OC)CC1` gave TGFb SMAD3 inh -14%, HepG2 tox -22%, D3 ag -9 and DRD3 antagonist -51*.
COc1cccc2c1cc1c(=O)n(CC(=O)N3CCC(C)CC3)nc(C)n12 was read as TGFb SMAD3 inh -10%, HepG2 tox -15%, D3 ag 38*!, S2 tox inactive and DRD3 antagonist 1.
For CCOC(=O)c1cccc(OCC(O)CNCCOc2ccccc2F)c1 (stereo unspecified) the results were TGFb SMAD3 inh -3%, HepG2 tox -20%, D3 ag 1, S2 tox inactive, DRD3 antagonist -55* and ATXN2 expr inh -20%.

Compound activity from PubChem.
